Bioassay records (PubChem)
A selection: hits, their analogues and other compounds. The true share with any hit is near 4.1%.
hcDAF-12 act: H. contortus DAF-12 activation, primary screen; 370,000 compounds, 1.4% hits; activation, % at 6.8 µM; HEK293 hcDAF-12 lit1-tk-luc reporter, luminescence; 0% DMSO, 100% Δ7-dafachronic acid; AID 652067;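 active = activation above the mean of all tested compounds plus 3 SD, cut at about 5.5% in these data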;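 note: 100% = response to 3 µM Δ7-dafachronic acid high control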
ssDAF-12 act: S. stercoralis DAF-12 activation, primary screen; HEK293 ssDAF-12/GRIP1 lit1-tk-luc reporter, luminescence; % of 3 µM dafachronic acid response; activation, % at 6.8 µM; 370,000 compounds, 1% hits; AID 652126;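 active = activation above the mean over all tested compounds plus 3 SD, cut at about 0.9% in these data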;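 note: 0% = DMSO-only wells and 100% = 3 µM delta7-dafachronic acid wells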
DAX1 inh-1: DAX1 (NR0B1) inhibition, primary screen; inhibition, % at 6.8 µM; 370,000 compounds, 1.1% hits; HEK293T StAR-luciferase reporter, SF-1/DAX-1 repression relief;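 active = inhibition above the mean over all tested compounds plus 3 SD, cut at about 3.6% in these data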;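 note: 0% = DAX-1 cells with DMSO and 100% = cells lacking DAX-1 with DMSO; higher inhibition means more luminescence from relief of DAX-1 repression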
DAX1 inh-2: NR0B1 (DAX1) inhibition. 340,000 compounds, 0.99% hits. inhibition, % at 6.75 µM. HEK293 Gal4-DAX1 luciferase reporter, luminescence;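 active = inhibition above the mean over all tested compounds plus 3 SD, cut at about 4.2% in these data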;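 note: 0% = DAX1-transfected cells with DMSO and 100% = empty-vector control cells with DMSO; inhibition shows as a rise in luminescence from relieved DAX1 repression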
Target sequence (P51843 207-470 limits assumed): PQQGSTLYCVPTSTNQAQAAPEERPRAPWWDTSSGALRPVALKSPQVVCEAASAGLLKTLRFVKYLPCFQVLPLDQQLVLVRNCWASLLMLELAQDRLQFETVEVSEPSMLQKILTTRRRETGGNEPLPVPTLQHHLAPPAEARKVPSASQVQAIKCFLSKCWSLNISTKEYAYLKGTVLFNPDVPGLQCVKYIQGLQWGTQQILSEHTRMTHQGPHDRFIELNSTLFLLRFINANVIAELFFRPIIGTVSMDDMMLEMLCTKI
hgDAF12 agonist: agonists of H. glycines DAF-12 nuclear receptor. activation, % at 6.8 µM. 370,000 compounds, 1.8% hits. HEK293 GAL4-hgDAF12 UAS-luciferase reporter, agonist luminescence; normalized to butyrate control;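 active = activation above a cutoff set at the mean of all screened compounds plus 3 SD, cut at about 10% in these data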;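 note: 0% = DMSO wells and 100% = sodium butyrate wells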
* marks the source's active call; other numbers are inactive results.

How did CCOc1ccc(S(=O)(=O)/N=C(/Nc2ccc(OC)cc2)c2ccccc2)cc1 do in these assays?
hcDAF-12 act: 0.4; ssDAF-12 act: -1.2; DAX1 inh-1: -0.6; DAX1 inh-2: 0.4; hgDAF12 agonist: 2.0

Results for CC(C)C(=O)Oc1ccc(CO)cc1[C@H](CCN(C(C)C)C(C)C)c1ccccc1 ?
hcDAF-12 act: -1.7; ssDAF-12 act: -1.4; DAX1 inh-1: -0.1; hgDAF12 agonist: -3.0

Results for COC(=O)[C@]12C[C@H](CC(=O)N3CCCCC3)C(=O)N(Cc3ccco3)C1=C[C@H](C(C)(C)C)O[C@@H]2C ?
hcDAF-12 act: -1.8; ssDAF-12 act: -1.9; DAX1 inh-1: 0.2; hgDAF12 agonist: -3.9

Results for C=CCN1C(=O)[C@@H](CC(=O)N2CCN(C(=O)OCC)CC2)[C@]2(C(=O)OC)CCCCC=C12 ?
hcDAF-12 act: 2.6; ssDAF-12 act: -1.0; DAX1 inh-1: -0.5; hgDAF12 agonist: 0.2

How did O=C(NCc1ccccc1Cl)C1CCN(S(=O)(=O)N2CCCCCC2)CC1 do in these assays?
hcDAF-12 act: -2.0; ssDAF-12 act: -0.8; DAX1 inh-1: 0.2; DAX1 inh-2: 4.8*; hgDAF12 agonist: -2.1

Results for C#CCSc1nc(=O)c2cccnc2n1-c1ccc(C)cc1 ?
hcDAF-12 act: -1.0; ssDAF-12 act: -2.0; DAX1 inh-1: -0.5; DAX1 inh-2: 4.5*; hgDAF12 agonist: -2.9

What do the screens show for `CC1=C(C(=O)N(C)C)CC(CC(=O)NC2CCCCC2)C(=O)N1CCC1=CCCCC1` (stereo unspecified)?
hcDAF-12 act: 0.3; ssDAF-12 act: -0.7; DAX1 inh-1: 2.5; DAX1 inh-2: 1.2; hgDAF12 agonist: 5.5

Results for CC(NC(=O)CSc1ncccc1C(=O)O)C1CC2CCC1C2 (stereo unspecified) ?
hcDAF-12 act: -0.5; ssDAF-12 act: -0.9; DAX1 inh-1: -0.1; DAX1 inh-2: 5.1*; hgDAF12 agonist: -0.3

How did Cc1nc(C)c(-c2csc(Nc3ccccn3)n2)s1 do in these assays?
hcDAF-12 act: 3.9; ssDAF-12 act: 0.3; DAX1 inh-1: 0.2; DAX1 inh-2: -0.7; hgDAF12 agonist: 6.1

Results for O=S1(=O)c2c(cccc2N2CCC[C@@H]2CO)O[C@H]2CCN1C2 ?
hcDAF-12 act: -1.7; ssDAF-12 act: -0.8; DAX1 inh-1: 0.8; hgDAF12 agonist: 2.4

What do the screens show for `COc1ccc(-c2nc(CN3CCN(Cc4cccc(Cl)c4)CC3)c(C)o2)cc1`?
hcDAF-12 act: -1.0; ssDAF-12 act: -0.9; DAX1 inh-1: -0.6; DAX1 inh-2: 5.8*; hgDAF12 agonist: 0.8

What do the screens show for `O=C(CSc1nnc(-c2cccs2)n1-c1cccc(Cl)c1)c1cccc2c1OCCO2`?
hcDAF-12 act: -1.0; ssDAF-12 act: -0.5; DAX1 inh-1: -0.1; DAX1 inh-2: 6.1*; hgDAF12 agonist: 0.8

What do the screens show for `CCOC(=O)[C@@]12CCCC3=C1N(CCC3)C(=O)[C@H]2CC(=O)NCCCCc1ccccc1`?
hcDAF-12 act: -1.4; ssDAF-12 act: -1.5; DAX1 inh-1: 0.1; hgDAF12 agonist: -2.7

What do the screens show for `CC(=O)c1ccc(-c2cccc3nccn23)cc1`?
hcDAF-12 act: -2.5; ssDAF-12 act: -0.8; DAX1 inh-1: 0.7; hgDAF12 agonist: 1.6

What do the screens show for `Cc1c(Cl)cnc(NC(=O)COC(=O)c2cc3c(s2)CCC(C)C3)c1Cl` (stereo unspecified)?
hcDAF-12 act: 1.0; ssDAF-12 act: 1.4*; DAX1 inh-1: -0.1; DAX1 inh-2: 1.3; hgDAF12 agonist: 5.2

How did Cc1ccc(-c2nnc(Cc3ccc([N+](=O)[O-])cc3)o2)cc1 do in these assays?
hcDAF-12 act: 2.8; ssDAF-12 act: -1.3; DAX1 inh-1: 0.6; DAX1 inh-2: 2.2; hgDAF12 agonist: 11.8*

What do the screens show for `OC(C#CCCN1CCCCC1)(c1ccccc1)C1CCCCC1` (stereo unspecified)?
hcDAF-12 act: 0.9; ssDAF-12 act: -1.1; DAX1 inh-1: -0.3; DAX1 inh-2: 5.0*; hgDAF12 agonist: -1.7

What do the screens show for `CC1(C)CC(NC(=O)c2ccc(Cl)c(Cl)c2)CC(C)(C)N1`?
hcDAF-12 act: 1.0; ssDAF-12 act: -0.8; DAX1 inh-1: 0.6; DAX1 inh-2: 4.6*; hgDAF12 agonist: 1.0

What do the screens show for `C/C(=C\c1ccc(Cl)cc1)C(=O)c1c(C)cc(C)[nH]c1=O`?
hcDAF-12 act: -0.8; ssDAF-12 act: -1.1; DAX1 inh-1: -0.2; DAX1 inh-2: 4.5*; hgDAF12 agonist: 3.8

What do the screens show for `COc1ccc(-c2cc3c(=O)n(CC(=O)Nc4ccc(Cl)cc4)nc(C)n3n2)cc1`?
hcDAF-12 act: 6.4*; ssDAF-12 act: -1.1; DAX1 inh-1: 0.6; DAX1 inh-2: 0.6; hgDAF12 agonist: 0.7

Results for Cc1ccc(OCCn2nnc3ccccc32)cc1C ?
hcDAF-12 act: 3.0; ssDAF-12 act: -0.8; DAX1 inh-1: 1.1; DAX1 inh-2: 0.6; hgDAF12 agonist: 12.6*

What do the screens show for `CC1(C)CC(=O)C(N=Nc2cc(Cl)c(Cl)c(Cl)c2)=C(O)C1`?
hcDAF-12 act: -0.8; ssDAF-12 act: -1.5; DAX1 inh-1: 0.4; DAX1 inh-2: -0.4; hgDAF12 agonist: -0.1

What do the screens show for `CC(C)(C)C(=O)Cn1ncc(N2CCCC2)c(Br)c1=O`?
hcDAF-12 act: 2.6; ssDAF-12 act: -0.1; DAX1 inh-1: 1.8; DAX1 inh-2: 1.8; hgDAF12 agonist: 4.6

How did O=C1/C(=C/c2cccs2)Cc2ccccc21 do in these assays?
hcDAF-12 act: 1.5; ssDAF-12 act: -0.9; DAX1 inh-1: 0.2; DAX1 inh-2: -0.6; hgDAF12 agonist: 5.4

What do the screens show for `Clc1ccc(-c2ccc(SCc3ccccn3)nn2)cc1`?
hcDAF-12 act: 1.9; ssDAF-12 act: 0.7; DAX1 inh-1: 0.9; DAX1 inh-2: 0.9; hgDAF12 agonist: 6.9

Results for CN(C)c1ccc(NC(=S)OC2CCC23CCC(c2ccccc2)CC3)cc1 (stereo unspecified) ?
hcDAF-12 act: -0.6; ssDAF-12 act: -1.5; DAX1 inh-1: 0.4; hgDAF12 agonist: 0.0

What do the screens show for `Nc1nc2ccc(Oc3ccccc3)cc2s1`?
hcDAF-12 act: 1.3; ssDAF-12 act: 0.0; DAX1 inh-1: 1.3; DAX1 inh-2: 0.4; hgDAF12 agonist: 11.6*

What do the screens show for `CSc1n[nH]c(=O)n1C1CCCCC1`?
hcDAF-12 act: 1.2; ssDAF-12 act: -0.9; DAX1 inh-1: -0.5; DAX1 inh-2: 6.0*; hgDAF12 agonist: -0.3

Results for CN1C2=N[C@@H](c3cccc(C(F)(F)F)c3)CC(=O)N2/C(=C\c2ccccc2)[C@H]1c1ccccc1 ?
hcDAF-12 act: -0.9; ssDAF-12 act: -1.3; hgDAF12 agonist: 2.5

How did C=CCNC(=O)C12CCC(C)(C(=O)[C@H]1Br)C2(C)C (stereo partly specified) do in these assays?
hcDAF-12 act: 1.1; ssDAF-12 act: -0.3; DAX1 inh-1: 0.1; DAX1 inh-2: 6.9*; hgDAF12 agonist: 0.0

What do the screens show for `CN[C@H]1C[C@H]2c3[nH]c4cccc(-c5cccc(C)c5)c4c3CCN2C(=O)[C@H]1[C@H](C)O`?
hcDAF-12 act: -1.4; ssDAF-12 act: -1.7; DAX1 inh-1: 0.2; hgDAF12 agonist: 1.0
